This is a sample that favours compounds with a hit; in the whole collection about 2.4% have one here.
p97 ATPase inh: inhibitors of human p97 ATPase. P55072. recombinant p97 ATPase, Kinase-Glo ATP luminescence, 3 h. inhibition, % at 8 µM. 220,000 tested, 0.42% active. AID 1481; in the data active = inhibition above about 15%
Hck Nef HTS: human Hck-Nef kinase inhibition; inhibition, % at 20 µM; 220,000 tested, 0.68% active; AID 463187; Recombinant Hck-YEEI plus Nef, Z-Lyte FRET kinase assay; P08631;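 active = Hck-Nef kinase inhibition above about 50%, limit read from the data; inactive = inhibition below that limit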
Arbovirus inh: blocks arbovirus infection; arbovirus infection cell-based antiviral screen; inhibition, % at 10 µM; 200,000 tested, 0.37% active; AID 1251; in the data active = inhibition above about 30%
PGE2 EP2 inh: EP2 receptor (human) inhibition. AID 1422. 260,000 tested, 0.52% active. inhibition, % at 25 µM. C6 glioma cells expressing human EP2, cAMP TR-FRET; cells stimulated with saturating PGE2;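 active = percent inhibition above 40 after rounding to a whole number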;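 also: rat C6 glioma host cells with rolipram phosphodiesterase inhibitor present; the protocol text gives 20 µM as final concentration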
Target sequence (P43116 whole entry, looked up): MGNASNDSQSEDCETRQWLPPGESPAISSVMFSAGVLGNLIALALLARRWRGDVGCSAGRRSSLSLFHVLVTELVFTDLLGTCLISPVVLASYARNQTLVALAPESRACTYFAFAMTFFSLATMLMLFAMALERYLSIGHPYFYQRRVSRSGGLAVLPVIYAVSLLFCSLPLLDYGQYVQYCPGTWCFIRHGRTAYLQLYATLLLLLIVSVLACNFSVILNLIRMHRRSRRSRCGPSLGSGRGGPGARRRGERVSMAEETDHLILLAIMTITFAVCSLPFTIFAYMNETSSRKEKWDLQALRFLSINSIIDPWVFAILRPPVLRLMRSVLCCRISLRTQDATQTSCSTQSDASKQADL
EP2 modulator: EP2 receptor (human) modulation | EP2-expressing cells, cAMP HTRF FRET, PGE2 co-stimulation | AID 940 | 260,000 tested, 0.83% active | induction, % at 25 µM;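 active = compounds whose cAMP rise, as percent of the full-agonist control response, exceeds 60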;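 also: rat C6 glioma line stably carrying human EP2 under a CMV promoter; the protocol text gives 20 µM as final concentration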
p97 inh conf: human p97 ATPase inhibition, confirmation; recombinant p97 ATPase, Kinase-Glo ATP luminescence; inhibition, % at 8 µM; AID 1517; shares compounds with p97 ATPase inh; 760 tested, 44% active;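 active = percent inhibition of p97 ATPase above a set limit, the primary screen's mean plus 3 SD, cut at about 15% in these data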
A number is an active result; n = inactive; x = no result shown.

SMILES	p97 ATPase inh	Hck Nef HTS	Arbovirus inh	PGE2 EP2 inh	EP2 modulator	p97 inh conf
CC(C)c1nc2sc3c(=O)[nH]cnc3c2c2c1CCCC2	15.8	n	x	n	n	19.9
CCCCCn1c(=NC(C)=O)c(C#N)cc2c(=O)n3ccccc3nc21	n	n	n	x	n	x
C[n+]1cccc2c(Br)ccc([O-])c21	45.5	n	x	n	n	n
O=C(CCCSc1nc(-c2ccco2)cc(C(F)(F)F)n1)NC1CCCCCC1	x	x	x	n	n	x
N#Cc1c(N(CCO)CCO)nc(N)c2c(N)nc3c(c12)CC(=O)N3CC1CCCO1 (stereo unspecified)	26.1	n	x	n	n	n
CC(Sc1nc2scc(-c3ccccc3)c2c(=O)[nH]1)C(=O)NC(N)=O (stereo unspecified)	14.9	n	x	n	n	24.2
Cc1cc(=O)n(C2CCS(=O)(=O)C2)[nH]1 (stereo unspecified)	24.1	n	n	n	n	n
CCCN1C/C(=C/c2ccc3c(c2)OCO3)C(=O)/C(=C/c2ccc3c(c2)OCO3)C1	n	n	n	n	n	x
C=CCNC(=O)c1cc2c(=O)n3cc(C)ccc3nc2n(C(C)C)c1=N	x	x	x	n	n	x
CNc1nc(-c2ccccc2)[n+](-c2ccc(C)cc2)s1	n	n	n	n	n	x
O=C(CC1Sc2ncnn2C1=O)Nc1ccccc1 (stereo unspecified)	16.4	n	n	n	n	n
CCOC(=O)c1[nH]c2ccc(Br)cc2c1NC(=O)CCN1CCC(C)CC1	17.0	n	n	n	n	n
CC(=O)NS(=O)(=O)c1ccc(NC(=O)c2cc3c(=O)n4ccccc4nc3s2)cc1	16.8	n	x	n	n	n
OC(CNCCC1C=Nc2ccccc21)Cn1c2ccc(Cl)cc2c2cc(Cl)ccc21 (stereo unspecified)	26.2	n	n	n	n	25.7
COCCCN(C(=O)CCC(=O)O)c1nc(-c2ccc(OC)cc2)cs1	x	x	x	n	n	x
CCOC(=O)c1[nH]c2ccc(Br)cc2c1NC(=O)CCN1CCCC(C)C1 (stereo unspecified)	16.5	n	n	n	n	n
O=C(CCl)Nc1cc(-c2ccccc2)nn1-c1ccccc1	19.5	n	n	n	n	31.9
CN1C(=O)C(=Cc2ccc([N+](=O)[O-])o2)C(=O)N(C)C1=O	x	x	x	n	n	x
Fc1ccc(N2CCN(Cc3c[nH]c4ccccc34)CC2)cc1	n	n	x	n	n	x
CSc1ccccc1NC(=O)c1ccccn1	n	n	n	n	n	x
CC(C)c1nc2sc3c(=S)nc[nH]c3c2c2c1CCC2	42.2	n	x	n	n	41.4
Cc1ccc(/C=C2/SC(=O)NC2=S)o1	25.8	n	n	n	n	n
Cc1ccc(C)c(N2CCN(CC(O)c3ccc4c(c3)OCCCO4)CC2)c1 (stereo unspecified)	x	x	x	n	n	x
O=C(CCCN1C(=O)/C(=C/c2ccco2)SC1=S)Nc1ccccc1C(=O)O	21.7	n	x	n	n	n
CSc1c(CC(=O)NCCO)n(C)c2ccccc12	17.0	n	n	n	n	n
SMILES	p97 ATPase inh	Hck Nef HTS	Arbovirus inh	PGE2 EP2 inh	EP2 modulator	p97 inh conf
Oc1ccc(/C=N/Nc2ccnc3cc(Cl)ccc23)cc1O	33.3	n	x	n	n	41.1
C/C(N)=C(/C#N)C(=O)COC(=O)c1ccc(C#N)cc1	n	n	n	n	n	x
O=C(CSc1nnc2n(CC(=O)N3CCCC3)c3ccccc3n12)Nc1ccc2c(c1)OCCO2	x	x	x	n	n	x
CC(=O)O[C@@H]1CC[C@@]2(C)C(C[C@@H](OC(C)=O)[C@@]3(C)C4=CC(=O)O[C@@H](c5ccoc5)[C@]4(C)CCC23)C1(C)C (stereo partly specified)	x	x	x	n	n	x
Cc1ccc(-c2cc(NC(=O)CCl)n(-c3ccccc3)n2)cc1	23.5	n	n	x	n	25.2
CCOC(=O)c1sc2ncnc(N3CCN(C)CC3)c2c1C	n	n	n	n	n	x
COc1cc(SC)ccc1C(=O)N1CCC(C)CC1	x	x	x	n	n	x
CS(=O)(=O)N(CC(=O)NCCc1ccccc1)c1cccc([N+](=O)[O-])c1	17.7	n	n	n	n	n
CCOc1c(Cl)cc(C2C3=C(CCCC3=O)N(C)C3=C2C(=O)CCC3)cc1OC	x	x	x	n	n	x
COc1ccc(S(=O)(=O)N(CC(=O)O)c2ccc(C)cc2)cc1	n	n	n	n	n	x

Screening results deposited in PubChem BioAssay by several laboratories.
